Source: PubChem (National Center for Advancing Translational Sciences (NCATS))
FLuc counter = firefly luciferase modulation, counter-screen for miR-21 project. Potency, µM (titrated, usually from 57.5 µM), hits mostly inhibitors. AID 588342. P08659. actives 6.9% (n = 360,000). purified FLuc, Km substrates, luminescence inhibition; note: nearly all actives have a fitted effect of over 55% in size
Target sequence (P08659 whole entry, looked up): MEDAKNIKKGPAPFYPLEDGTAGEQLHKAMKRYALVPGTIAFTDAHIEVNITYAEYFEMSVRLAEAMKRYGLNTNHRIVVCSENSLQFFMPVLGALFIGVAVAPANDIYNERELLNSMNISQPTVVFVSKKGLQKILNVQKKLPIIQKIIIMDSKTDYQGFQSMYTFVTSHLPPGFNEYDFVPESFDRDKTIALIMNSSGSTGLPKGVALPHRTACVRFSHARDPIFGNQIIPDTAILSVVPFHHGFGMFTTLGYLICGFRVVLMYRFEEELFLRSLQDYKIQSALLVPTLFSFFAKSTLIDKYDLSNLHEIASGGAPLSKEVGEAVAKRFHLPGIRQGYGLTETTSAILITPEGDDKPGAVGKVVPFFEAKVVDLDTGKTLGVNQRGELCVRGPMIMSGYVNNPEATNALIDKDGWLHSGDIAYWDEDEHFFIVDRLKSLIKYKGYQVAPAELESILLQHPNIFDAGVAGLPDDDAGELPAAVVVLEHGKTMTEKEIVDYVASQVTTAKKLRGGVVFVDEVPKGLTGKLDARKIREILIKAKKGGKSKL
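Purified P. pyralis luciferase (10nM final) with 10uM D-luciferin and 10uM ATP (Km levels) in 50mM Tris acetate pH 7.5, 10mM Mg acetate, 0.01% Tween-20, 0.05% BSA; qHTS 6-point titration, ~60 µM downward; luminescence read.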
NPC1 prom act = activates the NPC1 promoter; Huh7 NPC1 promoter luciferase reporter, 24 h; Potency, µM (series often up to 9.22 µM), usual class: activators; actives 2.4% (n = 320,000); AID 485313; note: nearly all actives have a fitted effect of over 60% in size
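Readout is luciferase luminescence, reflecting NPC1 promoter activation in stably transfected Huh7 cells after 24 h compound exposure at 37 °C in reduced-serum medium with 10% FBS.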
KinaseGlo FLuc = Kinase-Glo luciferase inhibition (counter-screen). Potency, µM (doses to about 38.3 µM), most hits filed as inhibitors. actives 0.28% (n = 200,000). Kinase-Glo luciferase, ATP luminescence, 8 min; note: nearly all actives have a fitted effect of over 60% in size
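Substrate mix (final 50 mM imidazole pH 7.2, 50 mM KCl, 7 mM MgCl2, 10 uM ATP, 0.01% Tween 20, 0.05% BSA) plus pin-tool compound, then Kinase-Glo detection mix; 8 min ambient, luminescence read.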
SMN2 splice up = enhancers of SMN2 splice variant expression; HEK293 SMN2-luciferase splicing reporter, luminescence, 30-36 h; Potency, µM (doses to about 46.1 µM), most hits filed as activators; actives 2.8% (n = 210,000); note: nearly all actives have a fitted effect of over 55% in size
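qHTS luciferase splicing reporter: luminescence rises when SMN2 exon 7 is included in transfected HEK293 cells. Compound exposure lasted 30-36 h at 37C, with 4.5 mM final sodium butyrate as control, followed by a ONE-Glo read.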
ELG1 genotox = genotoxicity induction in ELG1-luciferase HEK293T cells | HEK293T ELG1-luciferase reporter, luminescence, 16 h | Potency, µM (doses to about 46 µM), hits mostly activators | actives 1.3% (n = 330,000) | AID 504466; note: nearly all actives have a fitted effect of over 60% in size
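DMSO vehicle served as control against compound-treated ELG1-luciferase HEK293T cells; exposure lasted 16 hr at 37 °C and 5% CO2, followed by ONE-Glo luminescence detection after 30 min.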
Rab9 prom act = Rab9 promoter activation. Huh7 Rab9 promoter-luciferase reporter, luminescence, 24 h. Potency, µM (doses to about 9.22 µM), most hits filed as activators. AID 485297. actives 2.8% (n = 320,000); note: nearly all actives have a fitted effect of over 60% in size
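Promoter activation is measured as luciferase luminescence in Huh7 cells stably transfected with a Rab9 promoter–luciferase construct, following 24 h compound exposure at 37 °C and 10 min reagent incubation at ambient temperature.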
Hits are given with their value; . = inactive; ? = inconclusive; / = no result given; [ ] = remark or other dose. Compounds with a hit are over-represented: about 7.4% of the library has one in this group of screens. Calls come from the whole dose curve; as a rule, active = well fitted curve in the direction sought with a large enough effect; inconclusive = small, poorly fitted or top-dose-only effect, or another doubt; inactive = no such curve, though single readings can be large; an effect the other way counts as inactive or inconclusive.

SMILES	FLuc counter	NPC1 prom act	KinaseGlo FLuc	SMN2 splice up	ELG1 genotox	Rab9 prom act
COc1cccc(C(=O)Nc2cccc(NC(C)=O)c2)c1	?	.	.	.	.	.
Cc1ccc2c(c1)c1ncnc(N3CCN(c4ccccc4)CC3)c1n2C	.	.	.	.	.	.
C(=N\Nc1nc2ccccc2[nH]1)/c1cccc2cccnc12	0.43µM	.	/	/	?	.
COc1cc(OC)c(NC(=O)CCc2nc(-c3ccc(C)cc3)no2)cc1Cl	21µM	.	.	.	.	.
COC(=O)C1CCN(S(=O)(=O)c2cc3c4c(c2)CC(=O)N4CCC3)CC1	.	/	/	/	/	/
c1ccc(-c2cc3c(N4CCOCC4)ncnc3s2)cc1	.	.	.	.	.	.
Cc1ccc2nc3c(c(Nc4ccc(C)c(C)c4)c2c1)CCC3	.	/	/	.	/	/
Cc1csc(Nc2cccc3ccccc23)n1	?	.	.	.	.	.
Cc1ccc(N2C(=O)c3n[nH]c(C)c3C2c2ccccc2Cl)cc1 (centres undefined)	.	/	/	.	/	/
Cc1nc2cc(-c3ccccc3)[nH]n2c(=O)c1C	13.5µM	.	/	/	20.6µM	?
Cc1ccc(C)c(NC(=S)c2ccc3ccccc3n2)c1	5.36µM	?	.	11.2µM	?	3.16µM
Cc1[nH]c(=O)c(C#N)c(C)c1CCC(=O)NCc1cccc(C(F)(F)F)c1	.	.	/	/	.	.
O=C(COC(=O)c1ccc2c(c1)OCO2)Nc1ccccc1OC(F)F	/	/	/	/	.	/
N#Cc1c(-n2cccc2/C=N/O)sc2c1CCCC2	.	.	.	.	.	.
C[C@H]1Cc2c(COc3ccccc3)nc3c(c2CO1)CN(C(=O)C1CCCCC1)CC3	/	/	.[7.66 µM]	.[9.22 µM]	/	/
COc1ccc(-c2cc3cc(OC)c(OC)cc3c(C)n2)cc1C	16.9µM	.	/	/	.	.
COc1cc(NC(=O)c2ccco2)c(C(=O)OCC(=O)c2c[nH]c3ccccc23)cc1OC	.	.	.	.	.	.
Nc1ccccc1NC(=O)CCn1c(=S)[nH]c2ccccc2c1=O	.	.	/	/	.	.
OCc1nc2ccccc2n1CCCOc1ccccc1	10.7µM	?	.	11.2µM	?	?
N#CCC(=O)Nc1ccc(C(=O)OCC(=O)c2ccc3c(c2)OCO3)cc1	?	?	/	/	.	4µM
COc1ccc2c(c1)c(/C=N/Nc1ccc(C(=O)O)cc1)c(C)n2C	4.8µM	?	/	/	?	.
CCN(c1ccccc1)S(=O)(=O)c1nnc(NC(=O)c2ccccc2)s1	2.39µM	/	/	/	/	/
C/C(=C\C(=O)c1ccccc1)NNC(=O)c1ccc(Cl)cc1	.	.	/	/	.	.
Oc1cc(O)cc(/C=C/c2ccc(O)c(O)c2)c1	9.5µM	?	?	32µM	5.2µM	.
Cc1ccc(NC(=O)Nc2cccc(C)n2)cc1	2.4µM	.	/	16µM	?	.
SMILES	FLuc counter	NPC1 prom act	KinaseGlo FLuc	SMN2 splice up	ELG1 genotox	Rab9 prom act
CCOc1ccc2cc(C3CC(c4ccco4)=NN3S(C)(=O)=O)c(Cl)nc2c1 (centres undefined)	.	.	/	/	.	.
O=C(O)c1ccccc1C(=O)Nc1ccccn1	.	.	.	.	.	.
Cc1cnc(C(=O)OCC(=O)c2c[nH]c3ccccc23)cn1	.	.	/	/	.	.
O=C(NCc1ccc(F)cc1)C(=O)NCC1OCCCN1S(=O)(=O)c1cccs1 (centres undefined)	.	.	/	/	.	.
COc1cccc(/C=N/N2C(=O)CSC2=S)c1O	27µM	.	.	.	.	.
O=C(CS(=O)(=O)c1ccccc1)N1CCc2ccccc21	15µM	4µM	.	14µM	?	2.5µM
O=C(OC1CCCCC1)c1ccc(NC(=O)c2ccco2)cc1	13.5µM	?	.	?	.	3.55µM
COc1ccccc1NC(=O)Nc1sccc1-c1nc2ccccc2s1	?	.	/	/	.	.
c1coc(-c2nnc(NC3=NCCC3)o2)c1	19µM	?	.	13µM	16µM	3.5µM
C/C(=N\NC(=O)c1nn(C)cc1Br)c1cccc(NC(=O)c2ccncc2)c1	12µM	.	.	.	.	.
COc1ccccc1Nc1nc(C)cs1	26.9µM	.	.	?	.	.
